# Assay outcomes (PubChem BioAssay)
# Sampled rows, rich in hits. Any-hit rate of the full collection: about 1.5%.
# INS promoter inh – TRM-6 insulin promoter activity inhibition. TRM-6 cells (human fetal islet line), insulin promoter-eGFP reporter, imaging; reporter expression induced with tamoxifen. inhibition, % at 2 µM. 130,000 compounds, 0.9% hits;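 active means inhibition above the mean plus 3 SD, with well images judged a real hit on visual review, cut at about 60% in these data, passing the limit was not always enough; inconclusive means inhibition over the cutoff but images rejected on review; inactive means inhibition not above the cutoff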
# S1P4 ag – activates the human S1P4 receptor. S1P4-expressing cell line, agonist reporter assay. activation, % at 4.98 µM. 220,000 compounds, 0.35% hits. AID 1509; in the data active means activation above about 11%;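 further: 0% = DMSO vehicle and 100% = reference agonist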
# S1P3 antagonist – S1P3 (human) receptor antagonism; CHO S1P3 NFAT-BLA reporter, FRET fluorescence, antagonist mode; Q99500; 170,000 compounds, 0.27% hits; AID 485; inhibition, % at 4.98 µM;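 active means inhibition above the plate cutoff, the mean inhibition of test wells on that plate plus 3 SD, cut at about 28% in these data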;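 further: cells challenged with S1P at its EC80 of 0.8 µM; blue over green emission ratio from cleaved BLA substrate after 4 h stimulation; 0% = S1P-stimulated wells and 100% = unstimulated DMSO-only wells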
# Target sequence (Q99500 whole entry, looked up): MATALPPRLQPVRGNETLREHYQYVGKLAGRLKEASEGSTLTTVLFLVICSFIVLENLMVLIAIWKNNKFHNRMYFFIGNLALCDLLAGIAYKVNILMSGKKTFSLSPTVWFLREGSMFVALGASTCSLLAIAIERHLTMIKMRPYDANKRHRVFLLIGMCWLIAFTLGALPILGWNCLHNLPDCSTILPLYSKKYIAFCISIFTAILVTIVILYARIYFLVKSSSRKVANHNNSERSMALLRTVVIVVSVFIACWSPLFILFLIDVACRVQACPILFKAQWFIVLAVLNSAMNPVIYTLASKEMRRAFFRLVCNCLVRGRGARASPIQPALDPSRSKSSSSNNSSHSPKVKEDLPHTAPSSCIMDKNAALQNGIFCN
# S1P4 antagonist – blocks the human S1P4 receptor; O95977; S1P4-expressing cells, antagonist mode, reporter read-out; AID 1510; 220,000 compounds, 0.26% hits; inhibition, % at 4.98 µM; in the data active means inhibition above about 29%;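 further: 0% = wells stimulated with agonist and 100% = vehicle wells without agonist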
# Hsp70 activator – switches on Hsp70 transcription; HeLa Hsp70 promoter luciferase reporter, luminescence; scaled: vehicle 0, proteasome-inhibitor control 100%; activation, % at 10 µM; 200,000 compounds, 0.04% hits;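 active means activation above the mean across all tested compounds plus 3 SD, cutoff set per campaign, cut at about 5.5% in these data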;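 further: 100% = MG132 at 30 µM as the positive control and 0% = DMSO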
# Insulin prom up – MIN6 insulin promoter up-regulation | z-score at 5 µM | MIN6 insulin promoter-GFP reporter, high-content imaging; hits give high values | 190,000 compounds, 0.3% hits;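 active means z-score above 3 at 5 µM with at least 500 cells counted in the well; inconclusive means wells under 500 cells, flagged as cytotoxic or low count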
# * hit, by the source's call; u = inconclusive; x = no result given.
SMILES,INS promoter inh,S1P4 ag,S1P3 antagonist,S1P4 antagonist,Hsp70 activator,Insulin prom up
Cc1ccc2c(c1)N(CC(=O)OC(CC(C)C)C(=O)NC1CCCC1)C(=O)CO2 (stereo not given),-25.0,-0.5,89.5*,3.3,-0.3,2.37
COc1c(S(=O)(=O)N2CCN(c3ccc(F)cc3)CC2)ccc(Cl)c1Cl,74.3*,0.4,x,0.4,-0.5,-0.89
CC(C)(C)NC(=O)CSc1ncnc2c1nnn2Cc1ccccc1Cl,10.0,-1.1,-22.1,16.0,0.3,-0.22
Nc1nc(-c2cccc(NS(=O)(=O)c3ccccc3)c2)cs1,-74.2,-3.6,52.6*,0.3,0.0,-0.2
CC(C)C(OC(=O)CN1C(=O)COc2ccccc21)C(=O)NC1CCCC1 (stereo not given),x,0.6,17.7,-12.2,-0.1,-0.31
Cc1cc(C(=O)N2CCCC(C(=O)c3cc(F)ccc3F)C2)c(C)o1 (stereo not given),x,1.4,-5.3,-4.3,0.2,-0.22
CCn1c(SCC(=O)c2c[nH]c3ccccc23)nc2cc(S(=O)(=O)N3CCOCC3)ccc21,59.5,0.8,-4.9,-0.7,-0.3,3.09*
CC(=O)c1ccc(OCc2cc(=O)n3ccsc3n2)cc1,13.3,-0.2,-5.8,-0.6,-0.4,0.69
COc1ccc(C(=O)Nn2cnnc2)cc1OC,x,-1.1,8.8,-7.4,x,4.36*
O=C(COC(=O)c1cccc(C(F)(F)F)c1)NCc1ccc(Cl)cc1,0.0,4.4,1.4,12.6,0.0,0.72
CCOc1ccc2[nH]c(=O)c(CN(CCc3ccccc3)C(=O)N3CCOCC3)cc2c1,26.7,2.1,x,-23.0,-0.2,5.49*
O=C(/C=C/c1ccncc1)c1ccc(NC(=O)c2ccccc2F)cc1,-21.4,2.5,0.8,37.4*,-0.4,-0.27
Cc1ccc(SCC2=NN(c3nc(C)cc(C)n3)C(=O)C2)cc1,66.7*,-2.2,-7.4,-7.4,-0.1,0.03
Cc1cc(C)cc(-n2nc(C)cc2N)c1,72.2*,0.8,x,-4.8,0.3,x
O=C(COc1ccc(Br)cc1)N/N=C1\SCC(=O)N1c1ccc(F)cc1,92.9*,-0.1,6.8,-10.7,0.0,0.1
CCOC(=O)N1CCN(c2ncnc3c2[nH]c2ccc(OC)cc23)CC1,91.3*,1.1,x,2.8,-0.3,-0.23
O=c1[nH]c(=O)n(Cc2ccccc2)c2nc(-c3ccc(Oc4ccc(F)cc4)c([N+](=O)[O-])c3)n(CCO)c12,73.5*,7.8,-2.6,-20.6,-0.1,0.18
Cc1ccc(C(=O)COC(=O)c2ccc(-c3cnc4ccccc4n3)cc2)cc1C,x,2.1,-7.8,0.7,-0.4,0.04
CCc1nn(-c2ccccc2)c(N)c1C#N,60.0*,0.2,-1.6,-10.2,-0.3,-0.29
O=C(CCC(=O)c1cccs1)NCc1ccc(Cl)cc1,70.0*,-2.7,x,2.4,-0.7,0.69
Clc1ccc2nc(N3CCCCC3)[nH]c2c1,86.7*,-0.1,29.6,13.4,-0.1,x
Cc1onc(-c2ccccc2)c1CNC(=O)C1COc2ccccc2O1 (stereo not given),x,1.0,-5.7,16.3,x,-0.1
O=C(CSc1nnnn1Cc1ccccc1)c1ccccc1F,92.6*,1.4,-8.4,-16.3,-0.2,-0.54
CCC(=O)Nc1ccc2c(c1)ncn2-c1ccccc1,-20.0,0.4,x,-24.0,1.4,4.96*
O=C(CCCOc1ccc(Cl)cc1)NCC1CCCO1 (stereo not given),2.9,-0.2,x,-11.7,0.3,-0.03
SMILES,INS promoter inh,S1P4 ag,S1P3 antagonist,S1P4 antagonist,Hsp70 activator,Insulin prom up
COC(=O)C1=C(C)N=C2SC(C#N)=C(N)N2C1c1ccc(OC)cc1 (stereo not given),x,1.8,x,-10.1,0.2,-0.68
O=C(CSc1nnc(-c2cccnc2)s1)Nc1ccc(C(=O)O)cc1,x,0.7,-59.4,-17.4,-0.4,0.65
COc1cccc(Oc2ccc(N/C=C/C(=O)C(C)(C)C)cc2)c1,75.0*,0.4,6.0,-7.9,-0.1,0.23
Cc1[nH]c2ccccc2c1Cc1nnc(SCC(N)=O)o1,-110.0,-1.3,81.5*,1.0,-0.3,4.82*
O=C(Nc1ccc(F)cc1)/C(Cl)=C/c1ccccc1,x,0.1,-1.4,10.7,-0.1,-0.73
CCCCc1ccc(NC(=S)N2CCCC(C)C2)cc1 (stereo not given),-29.4,-0.8,-18.8,4.0,0.0,-0.59
COc1ccc(S(=O)(=O)NC2CCCCC2)c(C)c1C,-9.5,-0.6,0.2,-16.4,-0.1,-0.05
COc1ccc(-n2c(SCC(=O)Nc3cc(C)on3)nc3c(c2=O)SCC3)cc1,x,2.1,3.0,-97.5,0.0,0.86
